# Hits are enriched below; roughly 21% of the tested compounds scored in any of these assays.
# CHX counter: affects cycloheximide protein synthesis inhibition readout, counter-screen | actives 12% (n = 300,000) | AID 2314 | cell reporter, cycloheximide protein synthesis inhibition counterscreen | max response, %; in the data active means max response mostly above about 13%, no sharp cut-off; inactive means mostly below about 14%; further: read at 38.3 µM for the half of the compounds with a filed dose; 0% is about no effect
# Pf growth 48h: P. falciparum growth inhibition at 48 hours (one generation) | actives 5.9% (n = 310,000) | AID 504832 | P. falciparum luciferase growth in erythrocytes, 48 h | Potency, µM (series often up to 28.7 µM), inactives show at the top dose activity change, negative = inhibition, hits mostly inhibitors; further: potency means the concentration at half of the fitted maximal effect; on the % scale 0 is the no-effect control and ±100 the full control effect
#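 Luminescence readout; reporter = integrated firefly luciferase in P. falciparum. RBC culture at 2% hematocrit, 0.1% parasitemia final, 37 C/5% CO2; decreased signal taken as growth inhibition.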
# Shiga inhibitor: blocks Shiga toxin action in Vero cells; Vero cells, Shiga toxin protein synthesis inhibition reporter; inhibition, % at 38.7 µM; actives 9.2% (n = 290,000); in the data active means inhibition mostly above about 28%, no sharp cut-off; inactive means mostly below about 43%; further: 0% is about no effect
# Pf growth 96h: inhibits malaria parasite growth, 96 h | Potency, µM (series often up to 28.7 µM), without a hit: at the highest dose activity change, negative = inhibition, actives largely listed as inhibitors | actives 6.9% (n = 320,000) | P. falciparum luciferase reporter growth, 96 h | AID 504834; further: potency means the concentration at half of the fitted maximal effect; on the % scale 0 is the no-effect control and ±100 the full control effect
#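 Parasite growth measured via integrated firefly luciferase reporter in P. falciparum. Infected erythrocytes at 2% hematocrit, 0.05% parasitemia final were treated 96 hours at 37 C under 5% CO2, and luminescence was read.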
# * hit, by the source's call; i = inactive; ? = inconclusive; · = not tested or not shown; [ ] = dose if it differs, or a comment. Unless noted, the call rests on the fitted dose curve; in most records, active means well fitted inhibition curve with a large enough effect; inconclusive means small, poorly fitted or top-dose-only effect, or another doubt; inactive means no such curve, though single readings can be large or run the other way.
SMILES,CHX counter,Pf growth 48h,Shiga inhibitor,Pf growth 96h
CCOC(=O)C1(Cc2ccccc2Cl)CCN(C(=O)c2cc(C)on2)CC1,28*,-21%,40*,?
Cc1ccc(N(Cc2ccccc2)C(=O)c2cccc(S(=O)(=O)N3CC(C)OC(C)C3)c2)cc1 (configuration not stated),·,10µM*,·,?
Cc1nn(-c2ccccc2)c(C)c1/C=N/NC(=O)CSc1nnc(-c2ccccc2)n1-c1ccc(Cl)cc1,3,36%,-16,10%
COC(=O)c1ccc(/C=C/c2c(-c3ccsc3)oc3ccc(N4CCOCC4)cc23)cc1,6,?,15,13µM*
N#CCC(=O)NN,·,5%,·,0%
COc1ccc(C(=O)N2CCN(c3ccc([N+](=O)[O-])c(NCCc4ccc(OC)c(OC)c4)c3)CC2)cc1,-3,10µM*,-1,4.7µM*
COc1ccc(Nc2nc(N)nc(CSc3nnc(C)s3)n2)cc1,29*,109%,56*,?
COc1ccc(C(=O)NCCS(=O)(=O)N2CCc3ccccc3C2)cc1OC,·,18%,·,-25%
O=C(CSc1nc2ccccc2c2nc3ccccc3n12)NCc1ccco1,28*,9.3µM*,50*,7%
COc1ccc(NC(=O)CN(C)C(=O)CN2C(=O)C3CCCCC3C2=O)cc1 (configuration not stated),·,21%,·,20%
CC1CC(C)CN(C(=O)Cn2c(=O)oc3cc(S(=O)(=O)N4CCCC4)ccc32)C1 (configuration not stated),-3,?,-5,12µM*
CCOC(=O)C1(CCOc2ccccc2)CCN(CCCn2cccn2)CC1,-1,?,3,?
Cc1nccn1CCOc1ccccc1Cl,2,-30%,10,274%
Cc1cc(=O)[nH]c(NCc2ccc(Cl)cc2)n1,4,69%,11,1%
CCOC(=O)C1(CCOc2ccccc2)CCN(C(=O)c2ccc(-n3cccn3)cc2)CC1,5,?,16,10µM*
O=C(Cc1c(F)cccc1Cl)NNC(=S)Nc1ccc(S(=O)(=O)Nc2ncccn2)cc1,-3,?,-4,14%
CCCn1c(=O)n(C)c(=O)c2c(SCC(=O)NCc3ccco3)nc(C3CC3)nc21,-3,·,-17,4.1µM*
CCS(=O)(=O)c1nc(S(=O)(=O)c2ccc(C)cc2)c(N2CCC(O)CC2)s1,-3,0%,-4,?
COCCN(Cc1ccccc1)C(=O)C1CCN(S(=O)(=O)c2ccc3c(c2)OCCO3)CC1,·,?,·,12µM*
Cc1ccc(C)n1-c1ccc(N2CCOCC2)c(Br)c1,-2,·,-10,15µM*
NCCCn1c(C(=O)c2cc(Cl)c(N)c(Cl)c2)c2ccc(C(F)(F)F)cc2[n+]1[O-],·,6.6µM*,·,?
O=[N+]([O-])c1ccc(O)c(/C=N/Nc2nn[nH]n2)c1,-2,?,24,102%
[O-]/C(=C(\C(=S)NCc1ccccc1)[n+]1ccccc1)c1ccc(Cl)s1,-2,0%,14,-28%
Cc1cc(Cl)ccc1NC(=S)NC1CCCC1,12*,-81%,32*,-30%
COc1ccc(CNC(=S)Nc2ccccc2)cc1,7,?,21,13µM*
SMILES,CHX counter,Pf growth 48h,Shiga inhibitor,Pf growth 96h
O=C(c1cccc(Oc2ccccc2)c1)N1CCOCC1,2,?,6,24%
COc1ccc(C(=O)c2cc3c(cc2[N+](=O)[O-])OCCO3)cc1,9,12%,21,22%
COCCNC(=O)C(=O)Nc1cc2c3c(c1)C(C)C(=O)N3CCC2 (configuration not stated),-5,34%,17,104%
COc1ccc(/C=N/NS(C)(=O)=O)c(OC)c1,-1,24%,9,14%
O=C(NCCCCNC(=O)c1ccc(Br)s1)c1ccc(Br)s1,-3,·,-14,-2%
O=C(NCC1CCCO1)c1ccc(N2C(=O)C3CCCCC3C2=O)cc1 (configuration not stated),-5,30%,3,10%
O=C(NC1CCCCC1)C1CCN(c2ncccn2)CC1,-3,28%,-8,14%
CCn1c2ccccc2c2nc3ccccc3nc21,9,·,0,?
O=C(COC(=O)c1ccco1)Nc1nc2ccccc2s1,21*,24%,32,-2%
O=C(c1ccco1)N1CCCN(Cc2nc(-c3ccc4c(c3)OCO4)no2)CC1,7,-6%,17,?
C=CCN1C(=O)c2ccccc2Sc2ccc(C(=O)NC(C)C)cc21,1,-17%,-1,-10%
CCOc1ccc(CNc2ccc(S(N)(=O)=O)cc2)cc1,1,16%,2,-36%[5.75 µM]
O=S(=O)(c1ccc(Cl)cc1)N1CCCC(c2nc(-c3ccc(F)cc3)no2)C1 (configuration not stated),·,?,·,-10%
Cc1ccc(-n2ncc3c2CC(C)(C)CC3NC(=O)CN2CCCC2=O)cc1 (configuration not stated),-1,4%,-10,?
N#C/C(=C\c1cccc([N+](=O)[O-])c1)C(=O)Nc1cccnc1,-7,-5%,3,-9%
Cn1cnc2cc(NCc3ccc(Cl)cc3)ccc21,45*,77%,60*,?
COc1ccccc1CNC(=O)COc1ccc2c(c1)CCC2,10,-11%,12,?
Cc1ccccc1C(=O)Nc1nnc(SCC(=O)NCc2ccco2)s1,21*,102%,72*,52%
Cc1cccc(NC(=O)CCNC(=O)c2ccc(Br)cc2)c1,26*,76%,82*,72%
O=C(Nc1cccc(O)c1)c1ccc(Br)cc1,45*,150%,69*,8%
Cn1cc(CN2CCC(C(=O)Nc3ccc(Oc4ccccc4F)cc3)CC2)cn1,-3,-15%,1,?
C/C(=N\NC(=O)c1nnn(-c2nonc2N)c1CSc1ccc(Cl)cc1)c1ccco1,10,?,-7,1%
COc1ccc(OCC(=O)Nc2ccc(C)cc2)cc1,26*,41%,60*,64%
COc1ccccc1-c1c(C)nn2c(N)c(-c3ccccc3)cnc12,39*,8%,67*,26%
CC(C)Cc1nc(Nc2ccccc2C#N)c2nnn(Cc3ccccc3)c2n1,1,?,34,?
CCOc1ccc(CNc2ccc3c(c2)ncn3C)cc1,35*,-13%,38*,10µM*
CC(C)c1nnc(NC(=O)COc2ccccc2[N+](=O)[O-])s1,20*,97%,96*,106%

# High-throughput results deposited in PubChem BioAssay by National Center for Advancing Translational Sciences (NCATS).
